# Data as given in PMC5540273 (PLoS ONE, 2017).
# Experiments:
# Conditions in all cases: concentration: 1 μM, replicates: in singlicate; n = 1
# CSNK2A2 = test system: CSNK2A2
# CTK = test system: T1, CTK
# T1 construct: gene MATK
# DAPK1 = test system: DAPK1
# DAPK2 = test system: DAPK2
# DAPK3 = test system: DAPK3
# DCAMKL1 = test system: T2, DCAMKL1
# T2 construct: gene DCLK1
# DCAMKL2 = test system: T3, DCAMKL2
# T3 construct: gene DCLK2
# DCAMKL3 = test system: T4, DCAMKL3
# T4 construct: gene DCLK3
# DDR1 = test system: DDR1
# DDR2 = test system: DDR2
# 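Also: KINOMEscan kinase panel screen.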
Compound,%Inh (CSNK2A2) [%],%Inh (CTK) [%],%Inh (DAPK1) [%],%Inh (DAPK2) [%],%Inh (DAPK3) [%],%Inh (DCAMKL1) [%],%Inh (DCAMKL2) [%],%Inh (DCAMKL3) [%],%Inh (DDR1) [%],%Inh (DDR2) [%]
CCn1c(-c2nonc2N)nc2ccccc21 [SB-693162/GW549034],19,31,13,0,0,0,0,13,0,0
OCCCNc1nccc(-c2c(-c3cccc(C(F)(F)F)c3)nn3cc(C(F)(F)F)ccc23)n1 [GW630813],27,0,0,0,3,40,0,0,15,40
Nc1ncnc2c1ncn2-c1ccc(Cl)cc1 [AH2635],1,0,0,0,0,10,0,0,0,21
CCc1ccc(-c2ccc3c(c2)-c2nn(C)cc2S(=O)(=O)N3C)cc1,0,0,25,0,9,22,0,0,0,41
O=C(NCc1cccs1)c1cc(C(=O)c2c(Cl)cccc2Cl)c[nH]1 [GW823670],0,0,0,8,22,14,18,2,26,0
CN1C(=O)C(Nc2cc(Cl)c(O)c(Cl)c2)=C(c2ccc(Cl)cc2)C1=O [SB-404321],0,52,0,0,0,0,0,0,0,10
O=C1NC(=O)C(c2ccccc2)=C1Nc1cccc(O)c1 [SB-390534],0,4,0,0,0,6,0,0,0,0
O=c1cc(N2CCOCC2)nc2n(Cc3ccc(F)c(Cl)c3)ccn12 [GSK2297099],6,0,23,0,23,0,0,0,10,0
COc1cccc(C2=C(Nc3cccc(C(=O)O)c3)C(=O)NC2=O)c1 [SB-390770],19,0,6,0,0,12,0,13,0,6
CCC(=O)c1c(-c2ccccc2)c2cc(Cl)ccc2c(=O)n1Cc1cc(S(C)(=O)=O)n(CCC(C)(C)O)n1,22,0,16,3,0,15,22,21,14,0
COC(=O)c1c(-c2ccccc2)c2cc(C)ccc2c(=O)n1Cc1ccccc1,0,0,1,0,0,0,6,0,60,33
COc1cc(Nc2nccc(N3CCC(NC(=O)C4COc5ccccc5O4)C3)n2)cc(OC)c1OC (stereo not shown) [GSK1379761],0,0,0,20,11,0,0,0,1,61
Cc1nn2c(=O)cc(N3CCOCC3)nc2n1Cc1cccc(Cl)c1Cl [GSK2342769],5,0,27,21,64,0,0,7,25,0
FC(F)(F)c1ccc(-c2ncn(CCCN3CCOCC3)c2-c2ccncc2)cc1 [SB-217780],5,0,14,5,15,13,35,4,5,0
COc1cccc(-n2cnc3c(N)ncnc32)c1 [SKF-97416],11,48,15,0,3,0,4,0,0,21
Cc1nnc(-c2ccc(C)c(-c3ccc(C(=O)O)cc3)c2)o1 [GW608005],8,0,0,0,0,0,0,0,7,1
COc1cc(OC)cc(-c2cc3cnc(N)nc3nc2NC(=O)NC(C)(C)C)c1,0,1,0,0,0,0,0,0,68,11

Compound,%Inh (CSNK2A2) [%],%Inh (CTK) [%],%Inh (DAPK1) [%],%Inh (DAPK2) [%],%Inh (DAPK3) [%],%Inh (DCAMKL1) [%],%Inh (DCAMKL2) [%],%Inh (DCAMKL3) [%],%Inh (DDR1) [%],%Inh (DDR2) [%]
Cc1nnc(-c2ccc3ncn(-c4ccc(S(C)=O)cc4)c3c2)o1 (stereo not shown),35,0,26,0,0,37,12,9,0,0
COc1cc(Nc2nccc(N3CCC(NC(=O)C(C)c4ccc(Cl)cc4)C3)n2)cc(OC)c1OC (stereo not shown) [GSK1379757],0,0,0,0,0,11,0,0,0,6
Cc1cccc(-c2nc(Nc3ccc4c(cnn4C)c3)c3ccccc3n2)n1 [GW876731],0,4,0,0,14,0,11,0,3,1
O=C(Nc1ccc2c(c1)OCO2)NC1CCN(c2ccnc(NCc3ccc(F)cc3)n2)CC1 [GSK1379859],22,0,22,0,0,14,0,18,9,0
CCc1nc(-c2cccc(C)c2)c(-c2ccncc2)s1,0,0,11,0,9,30,2,4,30,17
Cc1ccc(-c2ccc3c(ccc4sc5c(c43)NC[C@@H](C)N=C5N(C)C)n2)cn1,0,8,0,0,0,9,0,0,0,0
COc1cc2nccc(Nc3ccc(OCc4ccc(NC(C)=O)cc4)cc3)c2cc1OC.Cl [GW440135],0,20,0,10,1,4,0,0,0,45
COc1ccc(-c2coc3ccc(-c4nnc(SCc5cccc(C#N)c5)o4)cc23)cc1,28,0,29,0,0,35,0,0,0,3
Nc1n[nH]c2ncc(-c3ccccc3)cc12 [SB-517081],11,0,12,0,29,13,13,22,0,23
Cl.c1ccc(Cn2cnc3cc(Nc4ncnc5ccccc45)ccc32)cc1 [GW272142],0,0,0,0,22,4,20,0,5,14
Cc1ccccc1COc1cc(-n2cnc3cc(Cl)ccc32)sc1C(N)=O [GW813349],54,0,0,0,0,0,2,10,0,1
Nc1nc(N)c2nc(-c3ccccc3)[nH]c2n1 [SKF-12778],22,24,12,0,1,15,0,60,0,9
CCCNC(=O)Nc1ccc(Oc2ncnc3ccn(C)c23)cc1,33,35,10,0,0,35,0,0,0,8
COC(=O)c1c(-c2ccccc2)c2cc(Br)ccc2c(=O)n1Cc1ccc(S(C)(=O)=O)cc1,42,35,0,11,7,24,0,0,29,17
Cc1c(Cn2c(C)nn3c(=O)cc(N4CCO[C@H](C)C4)nc23)cccc1C(F)(F)F [GSK2373690],0,0,0,0,8,0,17,11,15,2
Nc1ncnc2c1ncn2-c1cccc(F)c1 [SKF-97560],0,22,0,0,8,0,11,0,18,30
CN1C(=O)C(Nc2ccccc2)=C(c2ccccc2)C1=O [SB-300079],0,28,0,0,0,22,0,0,0,37
